# PubChem BioAssay (Tox21)
# Values joined by “and” are separate entries in the source; they are usually repeats but may differ in a detail not shown here. Equal values may be shown once. Inconclusive results are not listed. Unmarked numbers belong to inactive results. Active and inactive are the calls of the source. The call rests on the fitted dose curve; in most records, active means well fitted cell-killing curve with a large enough effect in the repeat runs; inconclusive means weak or mixed curves, or effect the other way; inactive means no such curve, though single readings can be large or run the other way.
# Test: qHTS assay to identify small molecule antagonists of the glucocorticoid receptor (GR) signaling pathway - cell viability counter screen (AID 720693); further: nearly all actives have a fitted effect of over 55% in size
# Details: GR-bla HeLa viability, CellTiter-Glo luminescence, 18 h, with 5 nM dexamethasone present; series mostly up to 58.5 µM; viability change, negative = cytotoxic: at the top concentration
# On the % scale 0 is the no-effect control and ±100 the full control effect; potency means the concentration at half of the fitted maximal effect.
Compound,"viability change, negative = cytotoxic",Potency
FC(F)(F)C(F)(F)C(F)(F)C(F)(F)C(F)(F)C(F)(F)F,18.4%,
O=C1/C(=C\c2cccs2)CCC/C1=C\c1cccs1,0.359%,
C/C=C1\NC(=O)[C@H]2CSSCC/C=C/[C@H](CC(=O)N[C@H](C(C)C)C(=O)N2)OC(=O)C(C(C)C)NC1=O (stereo partly drawn),,2.39 µM (active)
CCCCCCCCCCCCCCCCCCCCCCO,1.5%,
OCCO[C@@H]1[C@@H](O)[C@H](O)[C@@H](CO)O[C@@H]1O,0.811%,
CCC[C@@]1(CCc2ccccc2)CC(O)=C([C@H](CC)c2cccc(NS(=O)(=O)c3ccc(C(F)(F)F)cn3)c2)C(=O)O1,-15.6%,
CCCCCCCCCCCCCCCCCC(=O)[O][Al],-6.37%,
CCN(CC)c1ccc(C(=C2C=CC(=[N+](CC)CC)C=C2)c2ccccc2)cc1,,1.51 µM (active)
C[C@H]1C[C@H]2[C@@H]3CCC4=CC(=O)C=C[C@]4(C)[C@@]3(F)[C@@H](O)C[C@]2(C)[C@@]1(O)C(=O)CCl,11.3%,
c1ccc2c(c1)Sc1ccccc1N2CCN1CCCC1,9.43%,
CCCCC(F)(F)[C@@]1(O)CC[C@H]2[C@@H](CC(=O)[C@@H]2CCCCCCC(=O)O)O1,10.8%,
CO/N=C(\C(=O)N[C@@H]1C(=O)N2C(C(=O)O)=C(CSc3nnnn3C)CS[C@H]12)c1csc(N)n1,-6.59%,
CS(=O)(=O)Nc1cc2occ(NC=O)c(=O)c2cc1Oc1ccccc1,-3.47%,
Nc1ncnc(Nc2ccc(Cl)cc2)n1,-8.08%,
Cc1c(N)nc(C(CC(N)=O)NCC(N)C(N)=O)nc1C(=O)NC(C(=O)NC(C)C(O)C(C)C(=O)NC(C(=O)NCCc1nc(-c2nc(C(=O)NCCCN[C@@H](C)c3ccccc3)cs2)cs1)C(C)O)C(O[C@@H]1O[C@@H](CO)[C@@H](O)[C@H](O)[C@@H]1O[C@H]1O[C@H](CO)[C@@H](O)[C@H](OC(N)=O)[C@@H]1O)c1cnc[nH]1 (stereo partly drawn),-14.8%,
C[C@]12CC[C@@H]3c4ccc(OS(=O)(=O)O)cc4CC[C@H]3[C@@H]1CCC2=O,-2.36%,
CN1[C@@H]2CC[C@H]1CC(OC(c1ccccc1)c1ccccc1)C2 (stereo partly drawn),,inactive
CCCc1ccc(C(=O)O)cc1,4.94%,
Cc1cccc(C)c1Nc1ncccc1C(=O)O,-14.4%,
O=C1O[C@H]2[C@H](O)[C@@H]1OC(O)[C@H]2O (stereo partly drawn),-11.3%,

Compound,"viability change, negative = cytotoxic",Potency
CC(C)(C)NCC(O)c1ccc(O)c(CO)n1 (stereo not drawn),-0.239%,
Nc1nc(=O)n([C@@H]2CS[C@H](CO)O2)cc1F,8.75%,
NCCCC[C@H](NC(=O)[C@@H]1CCCN1C(=O)[C@@H]1CSSC[C@H](N)C(=O)N[C@@H](Cc2ccccc2)C(=O)N[C@@H](Cc2ccccc2)C(=O)N[C@@H](CCC(N)=O)C(=O)N[C@@H](CC(N)=O)C(=O)N1)C(=O)NCC(N)=O,-7.47%,
CCCCCCCCCCCCCCCC(=O)OC[C@@H](NC(=O)C(Cl)Cl)[C@H](O)c1ccc([N+](=O)[O-])cc1,-6.31%,
N=C(N)c1ccc(OCCCOc2ccc(C(=N)N)cc2Br)c(Br)c1,-1.43%,
N[C@H](CC(=O)O)C(=O)O,23.9%,
CS(=O)(=O)OCCCNCCCOS(C)(=O)=O,-5.6%,
O=[n+]1ccn([O-])c2ccccc21,-2.43%,
O=C(O)[C@H]1/C(=C/CO)O[C@@H]2CC(=O)N21,0.338%,
CCC(=O)OCC(=O)[C@@]1(OC(=O)CC)[C@@H](C)C[C@H]2[C@@H]3CCC4=CC(=O)C=C[C@]4(C)[C@@]3(Cl)[C@@H](O)C[C@@]21C,-3.3%,
COc1ccc(CNCC(O)COc2ccc3[nH]c(=O)ccc3c2)cc1OC (stereo not drawn),-1.55%,
O=C(O)C1CCCN1 (stereo not drawn),2.03%,
Cc1cc2nc3c(=O)[nH]c(=O)nc-3n(C[C@H](O)[C@H](O)[C@H](O)COP(=O)(O)OP(=O)(O)OC[C@H]3O[C@@H](n4cnc5c(N)ncnc54)[C@H](O)[C@@H]3O)c2cc1C,15.2%,
Cc1ccc(C2(O)CCN(CCCC(=O)c3ccc(F)cc3)CC2)cc1,0.454%,
CC(C(=O)O)c1ccc(C2CCCCC2)c2ccccc12 (stereo not drawn),25.4%,
CO[C@H]1C[C@@H]2CC[C@@H](C)[C@@](O)(O2)C(=O)C(=O)N2CCCC[C@H]2C(=O)O[C@H]([C@H](C)C[C@@H]2CC[C@@H](OCCO)[C@H](OC)C2)CC(=O)[C@H](C)/C=C(\C)[C@@H](O)[C@@H](OC)C(=O)[C@H](C)C[C@H](C)/C=C/C=C/C=C/1C,,23.9 µM (active)
CCCCCCCN(CC)CCCC(O)c1ccc(NS(C)(=O)=O)cc1 (stereo not drawn),-0.277%,
CC(C)(C)CC(=O)OCC(=O)[C@@]12OC(C)(C)O[C@@H]1C[C@H]1[C@@H]3CCC4=CC(=O)C=C[C@]4(C)[C@@]3(F)[C@@H](O)C[C@@]12C,-4.5%,
CO/N=C(\C(=O)N[C@@H]1C(=O)N2C(C(=O)O)=CCS[C@H]12)c1csc(N)n1,0.105%,

# Test: qHTS assay for identifying genotoxic compounds that show differential cytotoxicity against isogenic chicken DT40 cell lines with known DNA damage response pathways - wild type cell line (AID 743012); further: nearly all actives have a fitted effect of over 60% in size
# Details: DT40 wild type chicken cells viability, CellTiter-Glo, 40 h; series mostly up to 68.4 µM; activity change, negative = cytotoxicity: at the top concentration
# Procedure, shortened: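 Cells (DT40 wild type, 300/well) are treated with DMSO-dissolved compounds after a ~0.5 h pre-incubation and kept 40 h at 37 C/5% CO2. Viability is then measured by CellTiter-Glo luminescence following 30 min at room temperature.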
Compound,"activity change, negative = cytotoxicity",Potency
FC(F)(F)C(F)(F)C(F)(F)C(F)(F)C(F)(F)C(F)(F)F,10.8%,
O=C1/C(=C\c2cccs2)CCC/C1=C\c1cccs1,,23.7 µM (active)
C/C=C1\NC(=O)[C@H]2CSSCC/C=C/[C@H](CC(=O)N[C@H](C(C)C)C(=O)N2)OC(=O)C(C(C)C)NC1=O (stereo partly drawn),,0.0013 µM (active)
CCCCCCCCCCCCCCCCCCCCCCO,0.206%,
OCCO[C@@H]1[C@@H](O)[C@H](O)[C@@H](CO)O[C@@H]1O,14.2%,
CCC[C@@]1(CCc2ccccc2)CC(O)=C([C@H](CC)c2cccc(NS(=O)(=O)c3ccc(C(F)(F)F)cn3)c2)C(=O)O1,-11%,
CCCCCCCCCCCCCCCCCC(=O)[O][Al],10.9%,
CCN(CC)c1ccc(C(=C2C=CC(=[N+](CC)CC)C=C2)c2ccccc2)cc1,,0.0944 µM (active)
C[C@H]1C[C@H]2[C@@H]3CCC4=CC(=O)C=C[C@]4(C)[C@@]3(F)[C@@H](O)C[C@]2(C)[C@@]1(O)C(=O)CCl,,18.8 µM (active)
c1ccc2c(c1)Sc1ccccc1N2CCN1CCCC1,,10.6 µM (active)
CCCCC(F)(F)[C@@]1(O)CC[C@H]2[C@@H](CC(=O)[C@@H]2CCCCCCC(=O)O)O1,-11.3%,
CO/N=C(\C(=O)N[C@@H]1C(=O)N2C(C(=O)O)=C(CSc3nnnn3C)CS[C@H]12)c1csc(N)n1,16.8%,
CS(=O)(=O)Nc1cc2occ(NC=O)c(=O)c2cc1Oc1ccccc1,9.5%,
Nc1ncnc(Nc2ccc(Cl)cc2)n1,-6.85%,
Cc1c(N)nc(C(CC(N)=O)NCC(N)C(N)=O)nc1C(=O)NC(C(=O)NC(C)C(O)C(C)C(=O)NC(C(=O)NCCc1nc(-c2nc(C(=O)NCCCN[C@@H](C)c3ccccc3)cs2)cs1)C(C)O)C(O[C@@H]1O[C@@H](CO)[C@@H](O)[C@H](O)[C@@H]1O[C@H]1O[C@H](CO)[C@@H](O)[C@H](OC(N)=O)[C@@H]1O)c1cnc[nH]1 (stereo partly drawn),,1.19 µM (active)
C[C@]12CC[C@@H]3c4ccc(OS(=O)(=O)O)cc4CC[C@H]3[C@@H]1CCC2=O,9.17%,
CN1[C@@H]2CC[C@H]1CC(OC(c1ccccc1)c1ccccc1)C2 (stereo partly drawn),,5.31 µM (active) and 13.3 µM (active) and 6.68 µM (active)
CCCc1ccc(C(=O)O)cc1,10%,
Cc1cccc(C)c1Nc1ncccc1C(=O)O,2.12%,
O=C1O[C@H]2[C@H](O)[C@@H]1OC(O)[C@H]2O (stereo partly drawn),6.36%,

Compound,"activity change, negative = cytotoxicity",Potency
CC(C)(C)NCC(O)c1ccc(O)c(CO)n1 (stereo not drawn),0.127%,
Nc1nc(=O)n([C@@H]2CS[C@H](CO)O2)cc1F,5.84%,
NCCCC[C@H](NC(=O)[C@@H]1CCCN1C(=O)[C@@H]1CSSC[C@H](N)C(=O)N[C@@H](Cc2ccccc2)C(=O)N[C@@H](Cc2ccccc2)C(=O)N[C@@H](CCC(N)=O)C(=O)N[C@@H](CC(N)=O)C(=O)N1)C(=O)NCC(N)=O,0.894%,
CCCCCCCCCCCCCCCC(=O)OC[C@@H](NC(=O)C(Cl)Cl)[C@H](O)c1ccc([N+](=O)[O-])cc1,2.83%,
N=C(N)c1ccc(OCCCOc2ccc(C(=N)N)cc2Br)c(Br)c1,,5.96 µM (active)
N[C@H](CC(=O)O)C(=O)O,9.02%,
CS(=O)(=O)OCCCNCCCOS(C)(=O)=O,-0.533%,
O=[n+]1ccn([O-])c2ccccc21,2.35%,
O=C(O)[C@H]1/C(=C/CO)O[C@@H]2CC(=O)N21,7.8%,
CCC(=O)OCC(=O)[C@@]1(OC(=O)CC)[C@@H](C)C[C@H]2[C@@H]3CCC4=CC(=O)C=C[C@]4(C)[C@@]3(Cl)[C@@H](O)C[C@@]21C,,13.3 µM (active)
COc1ccc(CNCC(O)COc2ccc3[nH]c(=O)ccc3c2)cc1OC (stereo not drawn),-0.589%,
O=C(O)C1CCCN1 (stereo not drawn),1.99%,
Cc1cc2nc3c(=O)[nH]c(=O)nc-3n(C[C@H](O)[C@H](O)[C@H](O)COP(=O)(O)OP(=O)(O)OC[C@H]3O[C@@H](n4cnc5c(N)ncnc54)[C@H](O)[C@@H]3O)c2cc1C,15.4%,
Cc1ccc(C2(O)CCN(CCCC(=O)c3ccc(F)cc3)CC2)cc1,,11.9 µM (active)
CC(C(=O)O)c1ccc(C2CCCCC2)c2ccccc12 (stereo not drawn),0.426%,
CO[C@H]1C[C@@H]2CC[C@@H](C)[C@@](O)(O2)C(=O)C(=O)N2CCCC[C@H]2C(=O)O[C@H]([C@H](C)C[C@@H]2CC[C@@H](OCCO)[C@H](OC)C2)CC(=O)[C@H](C)/C=C(\C)[C@@H](O)[C@@H](OC)C(=O)[C@H](C)C[C@H](C)/C=C/C=C/C=C/1C,,0.0094 µM (active)
CCCCCCCN(CC)CCCC(O)c1ccc(NS(C)(=O)=O)cc1 (stereo not drawn),,23.7 µM (active)
CC(C)(C)CC(=O)OCC(=O)[C@@]12OC(C)(C)O[C@@H]1C[C@H]1[C@@H]3CCC4=CC(=O)C=C[C@]4(C)[C@@]3(F)[C@@H](O)C[C@@]12C,1.93%,
CO/N=C(\C(=O)N[C@@H]1C(=O)N2C(C(=O)O)=CCS[C@H]12)c1csc(N)n1,0.235%,
